According to PubChem BioAssay AID1159580 (chemical genetic matrix, 2015):
“And” between values parts separate entries of the source, which are not always exact repeats. Equal values may be shown once. In all, about 5,500 compounds went through this assay and about 2,000 (36%) were called active. Inconclusive results (about 18%) are left out. Rule as the data show it: active = normalized growth mostly below about 0.91 (no sharp cut-off); inconclusive = no clear call, values can overlap the other calls; inactive = mostly above about 0.92. The list shows a part of the results.

Assay: chemical genetic growth profiling, strain panel (AID 1159580);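 also: tested at 20 µM; growth read once vehicle control cultures reached saturation at 30 °C; 1 = growth at the plate median or of vehicle wells; lower values mean less growth of the strain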
Conditions: S. cerevisiae deletion strains, growth OD

Measured: normalized growth

NC(N)=NC(N)=Nc1ccccc1
inactive: locus YAL013W, strain DEP1, hits give low values 1.01 and 0.984 | locus YAL021C, strain ccr4, hits give low values 1 | locus YAL026C, strain drs2, hits give low values 0.998 | locus YAL030W, strain snc1, hits give low values 1.01 | locus YAL040C, strain CLN3, hits give low values 1.08 | locus YBL061C, strain skt5, hits give low values 1 | locus YBR009C, strain hhf1, hits give low values 0.979 | locus YBR021W, strain FUR4, hits give low values 1.02 | locus YBR023C, strain chs3, hits give low values 1 | locus YBR171W, strain sec66, hits give low values 1 | locus YBR229C, strain ROT2, hits give low values 1.01 | locus YBR231C, strain swc5, hits give low values 0.987 | locus YBR279W, strain paf1, hits give low values 1 | locus YCL011C, strain gbp2, hits give low values 1 | locus YCL016C, strain dcc1, hits give low values 1 | locus YCL029C, strain bik1, hits give low values 0.995 | locus YCL061C, strain MRC1 (second series), hits give low values 1 | locus YCL061C, strain MRC1, hits give low values 0.993 | locus YCL069W, strain vba3, hits give low values 1 | locus YCR088W, strain abp1, hits give low values 1.01 | locus YDL005C, strain med2, hits give low values 0.998 | locus YDL035C, strain GPR1, hits give low values 1.01 | locus YDL040C, strain nat1, hits give low values 0.991 | locus YDL074C, strain BRE1, hits give low values 1.02 | locus YDL101C, strain DUN1, hits give low values 1.02 | locus YDL134C, strain PPH21, hits give low values 1.01 | locus YDL185W, strain tfp1, hits give low values 0.996 | locus YDL192W, strain arf1, hits give low values 0.998 | locus YDR001C, strain nth1, hits give low values 0.998 | locus YDR069C, strain doa4, hits give low values 0.995 | locus YDR101C, strain arx1, hits give low values 1.02 | locus YDR137W, strain rgp1, hits give low values 0.981 | locus YDR150W, strain NUM1, hits give low values 0.998 | locus YDR159W, strain sac3, hits give low values 0.961 | locus YDR162C, strain NBP2, hits give low values 1.01 | locus YDR195W, strain ref2 0.948 | locus YDR297W, strain sur2, hits give low values 0.999 | locus YDR318W, strain mcm21, hits give low values 0.992 | locus YDR334W, strain swr1, hits give low values 1 | locus YDR335W, strain msn5, hits give low values 1 | locus YDR363W, strain ESC2, hits give low values 1.02 | locus YDR388W, hits give low values 1 | locus YDR392W, strain spt3, hits give low values 0.903 | locus YDR502C, strain sam2, hits give low values 0.993 | locus YEL003W, strain gim4, hits give low values 0.998 | locus YEL037C, strain rad23, hits give low values 1.01 | locus YEL061C, strain CIN8 (second series), hits give low values 0.996 | locus YEL061C, strain CIN8, hits give low values 1.01 | locus YER002W, strain NOP16, hits give low values 1.03 | locus YER015W, strain faa2, hits give low values 0.998 | locus YER016W, strain bim1, hits give low values 0.999 | locus YER110C, hits give low values 0.986 | locus YER111C, strain swi4, hits give low values 0.996 | locus YER155C, strain BEM2 (second series), hits give low values 0.964 | locus YER155C, strain BEM2, hits give low values 1 | locus YER167W, strain BCK2, hits give low values 1.01 | locus YFR010W, strain ubp6, hits give low values 1.01 | locus YGL078C, strain dbp3, hits give low values 0.997 | locus YGL086W, strain mad1, hits give low values 0.997 | locus YGL167C, strain pmr1, hits give low values 0.993 | locus YGL173C, strain kem1, hits give low values 0.991 | locus YGL227W, strain vid30, hits give low values 0.997 | locus YGL240W, strain doc1, hits give low values 0.964 | locus YGL248W, strain PDE1, hits give low values 1.02 | locus YGL253W, strain hxk2, hits give low values 1.01 | locus YGR078C, strain PAC10, hits give low values 1.01 | locus YGR135W, strain pre9, hits give low values 0.995 | locus YGR229C, strain SMI1, hits give low values 0.985 | locus YGR252W, strain gcn5, hits give low values 0.993 | locus YHR013C, strain ard1, hits give low values 0.952 | locus YHR027C, strain rpn1, hits give low values 1 | locus YHR030C, strain SLT2, hits give low values 1.01 and 1 | locus YHR079C, strain IRE1 (second series), hits give low values 0.988 | locus YHR079C, strain IRE1, hits give low values 1 | locus YHR094C, strain hxt1, hits give low values 0.987 | locus YHR129C, strain ARP1, hits give low values 1.01 | locus YHR142W, strain chs7, hits give low values 1.03 | locus YHR200W, strain rpn10, hits give low values 0.997 | locus YIL066C, strain RNR3, hits give low values 1.02 | locus YIL073C, strain SPO22, hits give low values 0.989 | locus YIL125W, strain kgd1, hits give low values 0.988 | locus YIR030C, strain dcg1, hits give low values 0.996 | locus YJL092W, strain hpr5, hits give low values 1 | locus YJL095W, strain BCK1 (second series), hits give low values 1.01 | locus YJL095W, strain BCK1, hits give low values 1.03 and 0.993 | locus YJL115W, strain asf1, hits give low values 1 | locus YJL129C, strain trk1, hits give low values 1.02 | locus YJL134W, strain LCB3, hits give low values 1.01 | locus YJL154C, strain vps35, hits give low values 1.01 | locus YJL164C, strain tpk1, hits give low values 1 | locus YJL166W, strain qcr8, hits give low values 0.992 | locus YJL168C, strain set2, hits give low values 0.994 | locus YJL187C, strain SWE1 (second series), hits give low values 1.02 | locus YJL187C, strain SWE1, hits give low values 1 | locus YJR043C, strain POL32, hits give low values 1.01
